Laboratory results as given in the supplement of paper PMC6555819.

System: VDR:RXRa (NR concentration 270 nM, RXRa partner concentration 90 nM)
Experiment: PBM binding z-score (relative to random genomic background probes); higher = stronger binding; sequences stand for … in GC…GCGATTGACAGCGTAGAATGAAGG
Procedure: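 Protein-binding microarray (Agilent 4x180K custom design, double-stranded 60-nt probes: 5' GC cap, 34-nt variable region, 24-nt constant primer region; full probe sequence given). Purified or IVT nuclear receptor:RXRα heterodimers (3:1 NR:RXRα, mostly 270:90 nM) or homodimers were incubated for 1 h in PBS with 2% milk and no ligand, then detected with Alexa488 antibodies. Fluorescence from o1-orientation probes (~5 replicates averaged) was converted to z-scores against 500 random hg19 background probes. Variable regions are seed direct-repeat (DR0–DR5) sites, all their single-nucleotide variants and half-site ablations.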

| Sequence | PBM binding z-score |
| --- | --- |
| ACAGACAGGTGAGTGAAGGTATCTCAGCTGGACG | -0.617 |
| TCGAGTAGGTAAGTCGGGGCATTCAGCCAACATA | 0.394 |
| CAAACTAAGTCAAGAGGTCAAAGTCCGCTTCCCG | 5.15 |
| TCTTGTAGATCAAAGGTTAAGGAAGCCGAAGCCT | 1.59 |
| TGAATGAGGGTATAAGATCAGGGAACGTTGCAAA | 0.217 |
| CGAACTAGGTCAAGGACCGTGAATCTCCGCACGC | 0.799 |
| TCTAGTTGGCCAAAGGTCACACACTCGAAATGCG | 4.93 |
| CGAACTAGGTCATCCAGGACAGTGCATACATTGA | 4.69 |
| ACTCGGAGGACAAAGGTCAGATCTACGCCAGTGA | 3.49 |
| TCTAGTTGGTCACGGAGGTTACACACGACGGGTA | 3.16 |
| CCTTACGGATCAAGGTTATAGCACGGGTGGTACG | 0.474 |
| TCGTGTAGGTTACCAATGGGGCATTCAGCTTTCT | 0.608 |
| GCTAGCAGGCCATTTGGGTAACTCAATGACGGGC | -0.713 |
| GTACCAAGGTGAATAGGTCGTTGCTGAGTAGGCG | 0.644 |
| ATCGAAAGGTCGATGGTGAGTATACCCACCCGAA | 1.78 |
| CAAACTAGGTCCAAGGTCAAAGTCGAGCCAACCA | 4.04 |
| TCATATAGGTAATACAGGCGAAAGTCGGCATCTA | 0.97 |
| ACTTACGGGTCAACCAGGTTATAGCACGCGTATA | 6.72 |
| GCAGACAGGTGAAACGCAGGTAATTCAGGGTGGC | -0.324 |
| CGAACTAGGTGAAGGACAGTGAATCTCCGCACGC | -0.403 |

| Sequence | PBM binding z-score |
| --- | --- |
| GCGACTGGGGCATCAGCAGGTTATCATAACTTAA | -0.0496 |
| CGTCCAAGGTCAATGCTAGTTCAGTGAAAGCATT | 4.84 |
| ATCGACAGGTCGACGAGGTGAGTATACACCGTTT | 2.85 |
| ATATGTAGGTTAGCTTGGGTCATTCAGACTAGGC | 2.64 |
| CGTCCAAGGTCAATGCTAGGTCAGTGCAAGCATT | 4.95 |
| TCTATTAGTTGAAGGGCAACCGTCGAGTCCGTTT | 0.884 |
| GTACCAAGGTGAATAGGTCGTCGATGAGTAGGCG | 0.97 |
| GGAACGAGGGCAAAGTTGATAGCCTCTGTCGACG | 0.981 |
| GCTCGGAGGACAAGCTCAGAGCTTTGTCCGTAGA | -0.646 |
| GATGCAGGGTCAAGGCCAGAGTACGCGTATTGAT | 4.21 |
| ATATGTCGGTTATCGGGTCATTCAGTTTGCGCAT | 4.84 |
| CGTCCAAGGACAAAGGTCAGTGAAGAGATGACGG | 2.64 |
| CCTAGTTGGTCAGGAGGTCGCACACCGGATATGA | 1.41 |
| TCAGACAGGTGAAGGTCACTCAGGTACGCAGTCG | 4.18 |
| CGAACGAGGGCATGACTTGATAGCAAATGCCGAT | 0.573 |
| TTACCCAGGTGAAAGGTCGTTGATGCACGCCTTG | 3.08 |
| CCTGCCAGGTCAATGGTCAGCTAAAGCAGCTCGC | 1.5 |
| CCTAGCAGGCCAATCTGGGTCCCTCAAGGCTTGA | -0.831 |
| ATATGTAGGTCACATCCGGGTCATTCAGGCTATG | 6.03 |
| TGAAAGAGGTTAAAGATCAGGGAACGTGGCGTCG | 1.82 |
